Test results: PubChem BioAssay (NCATS)
Results filed as inconclusive are left out. Entries that show only a call come without a potency. Activity calls are given as the source filed them. Calls come from the whole dose curve; as a rule, active = well fitted curve in the direction sought with a large enough effect; inconclusive = small, poorly fitted or top-dose-only effect, or another doubt; inactive = no such curve, though single readings can be large; an effect the other way counts as inactive or inconclusive.

Columns and labels:
[1] = target: Aldehyde dehydrogenase, mitochondrial (Homo sapiens) (UniProt P05091); test: qHTS for Inhibitors of the Aldehyde Dehydrogenase Family (ALDH2) Primary screen (AID 2061308); note: nearly all actives have a fitted effect of over 55% in size
[2] = target: Retinaldehyde dehydrogenase 3 (Homo sapiens) (UniProt P47895); test: qHTS for Inhibitors of the Aldehyde Dehydrogenase Family (ALDH1A3) Primary screen (AID 2061315)

Compound | Potency [1] | Potency [2]
O=C(Nc1ccc(-c2nc3ccccc3[nH]2)cc1)c1ccncc1 | inactive | inactive
Fc1cc(Nc2nc(-c3ccncc3)nc3ccccc23)ccc1-c1ccnc(C(F)(F)F)c1 | inactive | inactive
CN(Cc1ccco1)c1ncnc2ccc(-c3ccc4c(ccn4C)c3)cc12 | inactive | inactive
CC(C)(O)C1Cc2c(ccc(C(=O)CCc3ccccc3)c2O)O1 (stereo not given) | inactive | inactive
Cc1cc(C(C#N)c2ccc(Cl)cc2)c(Cl)cc1NC(=O)c1cc(I)cc(I)c1O (stereo not given) | inactive | inactive
O=C(Cn1nc(C2CCCCC2)ccc1=O)NCCc1ccccc1 | inactive | inactive
FC(F)(F)c1cccc(N2CCN(C(=S)Nc3cccnc3)CC2)c1 | inactive | inactive
COc1ccc(-c2ccc(=O)n(CC(=O)NCCc3ccccc3)n2)cc1OC | inactive | inactive
COc1ccc(O)c(CNc2ccc(S(=O)(=O)Nc3nccs3)cc2)c1 | inactive | inactive
CC(=O)c1cccc(NC(=O)c2cnn3c(C)cc(C)nc23)c1 | inactive | inactive
Oc1cccc(C2NC(=S)Nc3cccc(F)c32)c1 (stereo not given) | inactive | inactive
COC(=O)c1cc2c(C(F)(F)F)cc(-c3ccccc3)cc2n1O | inactive | inactive
CCN(CC)CCCC(C)n1c(-c2ccccc2)nc2c(NCc3ccccc3)nc(C)nc21 (stereo not given) | inactive | inactive
COC1=CC(=O)C[C@@H](C)[C@@]12Oc1c(Cl)c(OC)cc(OC)c1C2=O | inactive | inactive
COc1cc(O)c(C(CC(=O)N2CCCC(C(F)(F)F)C2)c2ccc3c(c2)OCO3)c(OC)c1 (stereo not given) | inactive | inactive
